High-throughput results (PubChem)
Compounds with a hit are over-represented: about 18% of the library has one in this group of screens.
TDP1 cell noCPT: qHTS for Inhibitors of human tyrosyl-DNA phosphodiesterase 1 (TDP1): qHTS in cells in absence of CPT | AID 686978, 2013 | Potency, µM (titrated, usually from 46.2 µM), inactives show at the top dose activity change, negative = growth inhibition, hits mostly inhibitors | DT40 Tdp1-/- hTDP1 cells, no CPT, ATP luminescence, 48 h | hit rate 15% among 420,000; also: nearly all actives have a fitted effect of over 55% in size
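Stably hTDP1-transfected Tdp1-null chicken DT40 cells were treated with library compounds minus camptothecin and grown for at least 48 hr at 37 °C, after which cellular ATP was quantified by luminescence.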
GCN5L2 inh: blocks human GCN5L2 histone acetyltransferase | Potency, µM (highest dose often 58.9 µM), for inactives: at the top dose activity change, negative = inhibition, hits mostly inhibitors | hit rate 0.21% among 390,000 | GCN5L2 HAT assay, ThioGlo1 CoA-SH fluorescence | Q92830 | AID 504327
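Titration-based screen in which CoA formation is detected via maleimide probe ThioGlo1 (50uM) turning fluorescent on thiol reaction; substrates H3(1-25) 75uM and acetyl-CoA 70uM, GCN5L2 20nM, 20 min incubation at room temperature.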
TDP1 inh: TDP1 (human) enzyme inhibition; recombinant TDP1, AlphaScreen DNA substrate cleavage; Potency, µM (highest dose often 130 µM), for inactives: at the highest dose activity change, negative = inhibition, hits mostly inhibitors; Q9NUW8; hit rate 0.28% among 350,000; also: nearly all actives have a fitted effect of over 40% in size
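Steps: enzyme plus compound, 15 min RT; add biotin/phosphotyrosine-FITC oligonucleotide (15 nM final), react 5 min; add donor/acceptor beads (10 ug/ml final), 10 min; read AlphaScreen. Tdp1 at 1 nM final.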
PLK1 PBD inh: inhibitors of human PLK1 polo-box domain binding | P53350 | Plk1 PBD binding of FITC phosphopeptide, fluorescence polarization | Potency, µM, for inactives: max response, negative = inhibition, actives largely listed as inhibitors | hit rate 2.8% among 360,000 | AID 720504; also: series mostly up to about 57 µM; nearly all actives have a fitted effect of over 65% in size
Target sequence (P53350 whole entry, looked up, the tested form may be a part): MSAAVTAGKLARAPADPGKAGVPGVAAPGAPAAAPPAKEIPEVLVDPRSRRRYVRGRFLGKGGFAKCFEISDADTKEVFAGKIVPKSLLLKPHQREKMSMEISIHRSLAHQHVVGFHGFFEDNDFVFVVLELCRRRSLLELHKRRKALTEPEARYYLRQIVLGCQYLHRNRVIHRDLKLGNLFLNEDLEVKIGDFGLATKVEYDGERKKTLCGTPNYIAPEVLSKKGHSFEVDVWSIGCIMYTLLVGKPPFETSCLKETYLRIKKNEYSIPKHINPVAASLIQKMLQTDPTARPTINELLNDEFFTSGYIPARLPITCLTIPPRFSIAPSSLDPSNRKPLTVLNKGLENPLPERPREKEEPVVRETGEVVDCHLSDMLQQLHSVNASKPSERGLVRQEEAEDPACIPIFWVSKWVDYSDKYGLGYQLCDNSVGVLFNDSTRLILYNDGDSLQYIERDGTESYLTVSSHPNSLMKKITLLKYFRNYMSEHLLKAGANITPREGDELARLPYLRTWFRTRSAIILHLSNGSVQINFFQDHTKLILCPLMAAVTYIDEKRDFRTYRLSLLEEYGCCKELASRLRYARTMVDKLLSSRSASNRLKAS
VDR inh: blocks the human vitamin D receptor; P11473; VDR-SRC2-3 peptide fluorescence polarization, 2 h; AID 504847; Potency, µM, inactives show max response, negative = inhibition, usual class: inhibitors; hit rate 0.93% among 400,000
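Reagent solutions, kept cold and dark, are dispensed first; compounds are then pinned in at 23 nl, plates briefly spun, and incubated 2 h at ambient temperature. Inhibition of VDR–SRC2-3 peptide binding is read by fluorescence polarization.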
DT40 TDP1 CPT: DT40-hTDP1 cell growth loss with CPT; AID 686979; hit rate 12% among 420,000; chicken DT40 Tdp1-/-;hTDP1 cells + 20 nM CPT, ATP luminescence, 48 h; Potency, µM (series often up to 46.2 µM), for the others: at the top dose activity change, negative = growth inhibition, actives largely listed as inhibitors; also: nearly all actives have a fitted effect of over 55% in size
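Chicken DT40 Tdp1-/- cells complemented with human TDP1, 400 cells/well, exposed to compounds plus 20 nM camptothecin for at least 48 h at 37 C; viability read as ATP content by CellTiter-Glo luminescence.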
* = called active by the depositor; ? = inconclusive; / = not tested or not shown; ! = a repeat was not active; [ ] = dose if it differs, or a comment. Calls follow the shape of the dose curve; as a rule, active = well fitted curve in the direction sought with a large enough effect; inconclusive = small, poorly fitted or top-dose-only effect, or another doubt; inactive = no such curve, though single readings can be large; an effect the other way counts as inactive or inconclusive. % is scaled to controls: 0 for no effect and ±100 for the full control effect; potency is read from the fitted curve at half-maximal effect.

SMILES	TDP1 cell noCPT	GCN5L2 inh	TDP1 inh	PLK1 PBD inh	VDR inh	DT40 TDP1 CPT
COc1ccccc1CN(C)CC(=O)Nc1cccc2ccccc12	25.9µM*	1.5%	4.8%	6.0%	2.6%	25.9µM*
O=C(Nc1ccc2nc3n(c(=O)c2c1)CCCC3)c1ccccc1F	1.4%	-4.4%	/	-2.3%	23.6%	-17.8%
Cc1oc(-c2cccs2)cc1C(=O)N1CCCC(C)(C(=O)O)C1 (stereo not drawn)	-14.9%	/	/	-8.1%	/	0.8%
CC(=O)c1c(C)c(C)c2n1CCn1c(C)ccc1-2	?	-2.2%	5.8%	-16.1%	-16.9%	?
CN1CCC(=C2c3ccccc3Sc3ccccc32)CC1	18.4µM*	0.5%	11.0%	-11.8%	-18.9%	7.31µM*
CC(=O)Oc1ccc([C@@H]2COc3c(ccc4c3C=CC(C)(C)O4)C2)c(OC(C)=O)c1	?	/	/	-1.4%	2.7%	?
CC(C)Cn1c(N)c(C(=O)CSc2nnc(-c3ccco3)n2C)c(=O)n(C)c1=O	?	-4.3%	1.8%	1.0%	-9.3%	?
CCN1C(=O)[C@H]2[C@@H](c3ccc(Cl)cc3)N3C(=O)CN(CC4CC4)C(=O)[C@@]3(Cc3ccccc3)[C@H]2C1=O	-2.9%	-8.5%	/	-5.0%	-9.8%	-8.0%
COc1ccc(NC(=O)CN(c2ccc([N+](=O)[O-])cc2)S(=O)(=O)c2ccccc2)cc1	?	3.2%	-2.7%	-1.1%	-5.9%	?
CCc1ccc(NC(=O)CSc2nc3c(sc4ccccc43)c(=O)n2CCCOC)cc1	?	-0.3%	-0.5%	/	1.6%	?
COc1ccc(C2Nc3ccccc3C(=O)N2Cc2ccco2)cc1COc1ccc(N)cc1 (stereo not drawn)	/	/	0.0%	/	/	/
CCOc1ccc(NS(=O)(=O)c2ccc(C)c(C(=O)NCCCn3ccnc3)c2)cc1	1.3%	-4.3%	0.0%	-4.1%	-2.9%	13.2%
Cn1ncc(S(=O)(=O)Cc2ccccc2)c(Br)c1=O	/	-20.3%	/	/	?	/
O=C(CNC(=O)c1ccccc1F)OCCOc1cccc(Cl)c1	-28.1%	-22.0%	-0.3%	5.0%	-8.4%	10.1%
O=C(CSc1nc2c([nH]c3ccccc32)c(=O)n1-c1cccc(Cl)c1)N1CCOCC1	14.6µM*!	-16.2%	-2.6%	-3.5%	-17.4%	18.4µM*!
COc1ccc(C(CCN2CCCCC2)c2c(OC)cc(OC)c3c(-c4ccccc4)cc(=O)oc23)cc1 (stereo not drawn)	?	-14.4%	14.4%	-5.4%	-17.3%	20.6µM*
COc1ccc(NC(=O)C2CCN(S(=O)(=O)c3cccc(-c4noc(C)n4)c3)CC2)cc1OC	20.6µM*	-7.4%	6.4%	/	7.6%	?
O=C(NCCc1cccnc1)c1cc(COc2ccc(F)cc2F)on1	23.1µM*	-0.6%	0.5%	-0.9%	0.2%	?
COc1cccc(Nc2nc(C(N)c3ccccc3Cl)cs2)n1 (stereo not drawn)	14.6µM*	/	/	-5.2%	/	20.6µM*
CC1CN(C(=O)CCc2ccccc2)C(C)CN1C(=O)CCc1ccccc1 (stereo not drawn)	23.1µM*	1.3%	1.9%	-16.0%	3.5%	?
Cc1nc(NC(=O)C(C)(C)C)sc1-c1nc(N)sc1-n1cc(-c2ccccc2)nn1	-23.0%	/	/	?	/	-1.0%
CCCC(=O)Nc1nnc2n1CCS2	-0.1%	-3.2%	8.8%	/	-3.4%	-0.3%
COc1ccc(C(C)=O)c(OCC(=O)NCCC2=CCCCC2)c1	0.581µM*	/	/	-0.1%	/	-75.3%
O=C(CSc1nccn(-c2ccc3c(c2)OCCO3)c1=O)Nc1ccccc1	?	2.1%	/	21.2µM*	?	?
CCN(CC)Cc1cc(Nc2c3ccccc3nc3c4ccccc4n(C)c23)cc(CN(CC)CC)c1O	5.8µM*	/	/	-8.6%	?	2.59µM*
